Laboratory results: PubChem BioAssay AID434982 (The Scripps Research Institute Molecular Screening Center, 2010)
Screen size: about 15,000 compounds; about 60 (0.4%) were called active. The entries come from a sample that favours actives as a whole. A number with no mark means an inactive call. Cut-off read from the data, not from the text of the source: active = activation above about 2.2%; inactive = the rest.

Test: activates NOTCH signaling in reporter cells (AID 434982)
Details: NOTCH signaling luciferase reporter cells, luminescence; at 2.5 µM; active compounds read high
In the case of CCOC(=O)C(=CNc1nc(-c2ccc(Cl)cc2)cs1)C(=O)OCC, the activation is reported as -0.64%. CNC(=S)NNC(=O)CSc1cccs1 showed an activation of 1.08%. O=S(=O)(Oc1ccc(Cl)c(Cl)c1)c1c(Cl)sc(Cl)c1Br gave an activation of -0.59%. Cc1noc(C)c1S(=O)(=O)NCc1cc(F)cc2c1OCOC2 showed an activation of -0.53%. With O=C(O)c1ncoc1-c1cccc(Cl)c1 the activation was -0.29%. O=c1[nH]cc(Br)c(=O)[nH]1 showed an activation of -0.83%. Work on CSc1sc(C(=O)Nc2cccc(Cl)c2)c(-c2cccs2)c1C#N yielded an activation of -0.76%. With O=C(c1ccc(C#Cc2ccccc2)o1)N1CCCCC1 the activation was -0.2%. Work on COC(=O)c1scc(S(=O)(=O)Cc2ccco2)c1N/N=C(\C#N)S(=O)(=O)C(C)C yielded an activation of 0.15%. COC(=O)C1=C(NNc2ncc(Cl)cc2C(F)(F)F)CSC1 showed an activation of -0.05%. N/C(Cc1cccs1)=N\OC(=O)c1ccccc1 showed an activation of -0.76%. O=C(Cc1cccc2ccccc12)NNC(=O)Nc1ccc(Cl)cc1 gave an activation of -0.03%. For c1ccc2c(-c3csc(-c4ccc5c(c4)OCCO5)n3)csc2c1, the activation was -0.45%. With N#Cc1nccnc1N1CCN(C(=O)c2ccccc2)CC1 the activation was -0.2%. With Cn1nccc1NC(=O)CC(CC(=O)O)c1ccccc1 (stereo not given) the activation was 0.57%. For CC(C)(C)NC(=O)NCC(c1ccc[nH]1)C(F)(F)F (stereo not given), the activation was -0.29%. With COC(=O)c1c(C(=O)OC)c2n(c1C)CCS2 the activation was 3.54% (active). CN(C)/C=C1/C(=O)NN=C1CSc1ccc(Cl)cc1 gave an activation of -0.25%. Work on O=C(Nc1ccccc1C(=O)NC1CCSC1)c1cccc(Cl)c1 (stereo not given) yielded an activation of -0.57%. COC(OC)c1ccc(C#N)c(SCC(=O)Nc2ccc(C(F)(F)F)cc2)n1 gave an activation of -0.25%. Work on CCOC(=O)/C(C#N)=C/N=C(N/N=C/c1cccs1)SC yielded an activation of -0.19%. Compound O=c1o[nH]c(-c2ccccc2)c1N=Nc1c(F)cccc1Cl has an activation of 0.09%. Compound Cc1nc(-c2ncc(-c3ccccc3)o2)c(C(F)(F)F)o1 has an activation of -4.8%. O=C(CN1CCOCC1)NNC(=O)c1cccs1 gave an activation of -0.03%. Work on Nc1nc(C23CC4CC(CC(C4)C2)C3)cs1 yielded an activation of -0.6%. Work on NNC(=O)c1csc(-c2ccc(C(F)(F)F)cn2)n1 yielded an activation of -0.19%. Clc1ccc(C=NCc2cccnc2)c(Cl)c1 gave an activation of -0.28%. Compound CC(=O)Nc1ccc(S(=O)(=O)NNc2c(Cl)cncc2Cl)cc1Cl has an activation of -0.55%. CCOC(=O)CC(=O)CSc1nnc(N)s1 gave an activation of 0%. CCSC(=O)NCc1ccccc1 gave an activation of -0.05%. In the case of O=C(NC(=O)C1CCN(c2ncccc2[N+](=O)[O-])CC1)Nc1ccc(Cl)cc1, the activation is reported as 0.44%. CCCCCCCN=C(C)c1ccccc1O gave an activation of -0.3%. With CS(=O)(=O)Nc1ccc(/C(N)=N/OC(=O)c2cccs2)cc1 the activation was -0.39%. COC(=O)c1cc(OC)c(OC)cc1NC(=O)CSc1ccc(Cl)cc1 gave an activation of -0.78%. Compound O/N=C/c1ccc(F)c(Cl)c1 has an activation of 0.44%. In the case of O=C(O)c1ccccc1N/C=C/[N+](=O)[O-], the activation is reported as -0.62%. COC(=O)c1sccc1S(=O)(=O)Nc1ccccc1Sc1ncnc2c(C)csc12 gave an activation of -0.68%. With CC(=O)N1C=CC(c2c[nH]c3ccccc23)C=C1 the activation was -0.43%. Work on COC(=O)c1ccccc1-c1c2ccc(=O)cc-2oc2cc(O)ccc12 yielded an activation of -0.07%. For CC1(C)C2CC[C@](C)(C2)C1NC(=O)c1c(Cl)cccc1Cl (stereo not given in full), the activation was -0.41%. With CCOC(=O)C(=CNNc1ccc(C(=O)O)cc1[N+](=O)[O-])C(=O)OCC the activation was -0.57%. For Cc1noc(C)c1C(=O)Oc1cccc2cccnc12, the activation was 0.63%. Cc1[nH]c2c(F)cc(F)cc2c(=O)c1I gave an activation of -0.36%. For CC1=NOC(=O)/C1=C\c1ccccc1, the activation was -0.92%. In the case of c1ccc(C2=NCCN=C2c2ccccc2)cc1, the activation is reported as 0.16%. In the case of Oc1ccccc1C=Nc1ccc(F)cc1, the activation is reported as -0.14%. CCN=C(NCC)Nc1ccc(Cl)cc1 gave an activation of -0.99%. For Cc1ccc(Oc2c(C)[nH]c(=S)[nH]c2=O)cc1, the activation was -0.61%. For Cc1cc(C)nc(NC(=S)c2ccc(NC(=O)/C=C/C(=O)O)cc2)n1, the activation was -0.56%. Compound CNC(=S)Nc1cscc1S(=O)(=O)c1ccc(Cl)cc1 has an activation of -0.17%. Compound O=c1[nH]c2ccccc2c(=O)n1CCSc1ccc(Cl)cc1 has an activation of -0.73%. With COc1ccc(OC(=O)/C=C/c2sc3ccccc3c2C)cc1 the activation was -0.25%. Compound CNC(=S)NNC(=O)c1cc(C)on1 has an activation of -0.11%. With COC(=O)c1ccc(S(=O)(=O)NNC(=O)c2cn3cc(C(F)(F)F)cc(Cl)c3n2)n1C the activation was 3.18% (active). Work on Cn1cc(Br)c(-c2cccc(NC(=O)c3ccccc3Cl)c2)n1 yielded an activation of -0.38%. With Cc1cc(/C(N)=N/OC(=O)c2cccs2)c(-c2ccccc2)o1 the activation was 2.72% (active). With CCCCc1ccc(-n2c(-c3ccc(F)cc3)coc2=O)cc1 the activation was -0.29%. c1ccc(-c2nsc(N3CCNCC3)n2)cc1 gave an activation of 0.94%. In the case of CC(=O)/C(=C\N(C)C)c1ncccc1[N+](=O)[O-], the activation is reported as 0%. Work on N#Cc1c(-c2cccs2)cc(-c2cccs2)nc1N yielded an activation of -0.55%. For O=C(O)C1CC2CC1CCC2O (stereo not given), the activation was -0.37%. With O=S(=O)(Oc1ncccc1C(F)(F)F)c1cccc(F)c1 the activation was -0.36%. With Cc1ccc(S(=O)(=O)NNC(=O)CCc2nc(-c3ccc(Cl)cc3)no2)cc1 the activation was 0.6%. Compound CS(=O)(=O)/N=C(\N)c1ccncc1 has an activation of -1.1%. Cc1nc(-c2ccccn2)n2nnnc2c1Cl gave an activation of -0.27%.
